The structures appear in SMILES notation. Structures can show the parent of a compound that is named as a salt. ± gives the standard deviation or the standard deviation of the averaged measurements.

Details in all cases: 25 µM; exposure: 24-48 hpf
Test [1] has as its system Danio rerio Tg(wt1b:EGFP) embryo, pronephros. The experiment in a line: glomerular separation, fold change vs DMSO control; higher = glomeruli further apart (abnormal). An outline of the steps:
(§1)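 Dechorionated Tg(wt1b:EGFP) zebrafish embryos were incubated at 28.5°C from 24 to 48 hpf with 25 μM compound in HEPES-buffered E3 containing 0.5% DMSO and 0.003% PTU. Distances and angles between 16 manually set points on maximum projections of dorsal pronephros images were measured in Fiji, with values over 2 SD from the feature mean excluded. Each feature is a fold change relative to the mean of same-day DMSO-treated embryos.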

Test [2] has the same test system. Put plainly: glomerular width (mean of left and right), fold change vs DMSO control; higher = wider glomerulus. An outline of the steps:
as §1

For test [3] the test system is unchanged. Put plainly: fraction of imaged embryos annotated as normal kidney; higher = less nephrotoxic; extreme values may be limits of the assay. The method in brief:
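Zebrafish embryos carrying Tg(wt1b:EGFP) were dechorionated and exposed to 25 μM compound (0.5% DMSO) between 24 and 48 hpf at 28.5°C. Their pronephroi were imaged by widefield fluorescence, and each embryo was classed by hand from maximum projections. The measure is the fraction of embryos per treatment falling in the normal-kidney category.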

For test [4] the test system is unchanged. Put plainly: pronephric angle neck segment to proximal convoluted tubule (mean of left and right), fold change vs DMSO control; higher = larger pronephric angle. An outline of the steps: as §1

With `COCC1=C(C(=O)OC(C)OC(=O)OC(C)C)N2C(=O)[C@@H](NC(=O)/C(=N\OC)c3csc(N)n3)[C@H]2SC1` (stereo partly specified) [Cefpodoxime proxetil], the glomerular separation in test [1] turned out to be 1.06 ± 0.52. This compound also came in with a glomerular width in test [2] of 0.893 ± 0.055. Also, the “fraction of imaged embryos annotated as normal kidney” value (“fraction of imaged embryos annotated” for short) in test [3] worked out at 1. Also, the “pronephric angle neck segment” value in test [4] amounted to 1.05 ± 0.054.

For the compound `CN(Cc1cc(Br)cc(Br)c1N)C1CCCCC1` [Bromhexine hydrochloride], the glomerular separation in test [1] was found to be 0.612 ± 0.2. In test [2], this compound displayed a glomerular width of 0.984 ± 0.067. The “fraction of imaged embryos annotated” value in test [3] worked out at 1. The “pronephric angle neck segment” value in test [4] was found to be 1 ± 0.026.

`CCCC(=O)Nc1ccc(OCC(O)CNC(C)C)c(C(C)=O)c1` (stereo unspecified) [Acebutolol hydrochloride] came in with a glomerular separation in test [1] of 1.43 ± 0.56. Also, in test [2], the glomerular width came to 1.06 ± 0.075. The “fraction of imaged embryos annotated” value in test [3] came to 0.75. Moreover, the “pronephric angle neck segment” value in test [4] is 0.9596 ± 0.0066.

Regarding `COC(c1ccccc1)(c1ccccc1)[C@H](Oc1nc(C)cc(C)n1)C(=O)O` [Ambrisentan], the glomerular separation in test [1] stood at 0.883 ± 0.35. Moreover, the glomerular width in test [2] came to 0.873 ± 0.017. Besides, the “fraction of imaged embryos annotated” value in test [3] turned out to be 0.833. The “pronephric angle neck segment” value in test [4] stood at 1.09 ± 0.018.

Consider `CCCCCCNC(=O)n1cc(F)c(=O)[nH]c1=O` [Carmofur], for which the glomerular separation in test [1] stood at 8.71 ± 3.1. Further, in test [2], the glomerular width was 0.552 ± 0.03. The “fraction of imaged embryos annotated” value in test [3] came to 0. Moreover, the “pronephric angle neck segment” value in test [4] was found to be 1.72 ± 0.072.

In turn, `CC(=O)OCC(=O)[C@@]12OC3(CCCC3)O[C@@H]1C[C@H]1[C@@H]3CCC4=CC(=O)C=C[C@]4(C)[C@@]3(F)[C@@H](O)C[C@@]12C` [Amcinonide] returned a glomerular separation in test [1] of 1.06 ± 0.48. In test [2], this compound registered a glomerular width of 1.22 ± 0.14. In addition, in test [3], the “fraction of imaged embryos annotated” value is 0.417. For the same compound, in test [4], the “pronephric angle neck segment” value is 1.01 ± 0.019.

Take `Nc1ccc(S(=O)(=O)Nc2ncccn2)cc1` [Sulfadiazine]: the glomerular separation in test [1] came out at 0.947 ± 0.41. Further, the glomerular width in test [2] was determined as 1.03 ± 0.031. The “fraction of imaged embryos annotated” value in test [3] worked out at 0.917. Also, in test [4], the “pronephric angle neck segment” value is 0.9587 ± 0.0092.

In the case of `COc1cc(-c2ccc(=O)[nH]n2)ccc1OC(F)F` [Zardaverine], in test [1], the glomerular separation came to 1.12 ± 0.48. Further, in test [2], the glomerular width was found to be 0.9712 ± 0.0072. Further, the “fraction of imaged embryos annotated” value in test [3] amounted to 0.583. Also, in test [4], the “pronephric angle neck segment” value amounted to 0.994 ± 0.013.

Regarding `C[C@H](N[C@@H](CCc1ccccc1)C(=O)O)C(=O)N1CCC[C@H]1C(=O)O` [Enalaprilat dihydrate], the glomerular separation in test [1] was found to be 1.03 ± 0.34. In test [2], the glomerular width came to 1 ± 0.012. For the same compound, in test [3], the “fraction of imaged embryos annotated” value was 1. Besides, the “pronephric angle neck segment” value in test [4] came to 1.01 ± 0.025.

The values are drawn from the supplement of paper PMC7366291.
